High-throughput results deposited in PubChem BioAssay by several laboratories.
TMEM16A inh – inhibitors of mouse TMEM16A calcium-activated chloride channel; normalized B-score (activity score, 25-100; higher = stronger inhibition) at 10 µM; HEK293 TMEM16A/YFP iodide influx fluorescence, ionomycin; 1.2% of 310,000 active; Q8BHY3;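 active = ratio plate-corrected score three or more library SD toward inhibition, starting fluorescence score within five deviations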;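 note: score derived from kinetic fluorescence span divided by baseline fluorescence per well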
Target sequence (Q8BHY3 whole entry, looked up): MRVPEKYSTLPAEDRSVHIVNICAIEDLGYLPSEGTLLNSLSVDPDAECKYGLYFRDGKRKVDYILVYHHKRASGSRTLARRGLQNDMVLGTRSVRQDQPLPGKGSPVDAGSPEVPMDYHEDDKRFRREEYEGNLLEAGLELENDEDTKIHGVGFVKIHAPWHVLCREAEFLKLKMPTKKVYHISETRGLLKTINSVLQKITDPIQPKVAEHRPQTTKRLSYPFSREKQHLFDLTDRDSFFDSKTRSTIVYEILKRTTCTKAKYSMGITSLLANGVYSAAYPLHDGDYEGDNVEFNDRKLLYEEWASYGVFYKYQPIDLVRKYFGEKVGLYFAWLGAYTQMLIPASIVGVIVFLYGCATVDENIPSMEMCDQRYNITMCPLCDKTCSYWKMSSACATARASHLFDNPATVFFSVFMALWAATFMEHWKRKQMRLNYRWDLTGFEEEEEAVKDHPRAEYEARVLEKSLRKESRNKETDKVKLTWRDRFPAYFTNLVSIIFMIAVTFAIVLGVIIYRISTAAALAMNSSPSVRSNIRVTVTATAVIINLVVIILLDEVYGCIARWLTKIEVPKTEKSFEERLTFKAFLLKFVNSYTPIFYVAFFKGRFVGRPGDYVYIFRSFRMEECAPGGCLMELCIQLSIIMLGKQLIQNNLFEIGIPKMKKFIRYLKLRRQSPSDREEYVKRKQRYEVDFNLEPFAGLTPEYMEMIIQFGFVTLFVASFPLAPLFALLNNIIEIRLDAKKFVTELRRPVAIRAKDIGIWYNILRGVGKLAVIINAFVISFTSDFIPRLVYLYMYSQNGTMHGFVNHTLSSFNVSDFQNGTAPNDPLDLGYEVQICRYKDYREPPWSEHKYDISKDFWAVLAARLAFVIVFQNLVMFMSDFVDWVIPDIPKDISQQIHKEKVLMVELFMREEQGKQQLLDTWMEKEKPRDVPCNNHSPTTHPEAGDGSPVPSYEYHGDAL
CRFR2-BP antag – CRF-BP/CRF-R2 complex antagonism; HEK293 CRF-R2/CRF-BP, CRF-induced calcium fluorescence; inhibition, % at 11.8 µM; 0.59% of 350,000 active; AID 588475;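 active = inhibition of the ligand-induced calcium signal above about 50% at the single tested concentration, limit read from the data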
CRFR2-BP ag – agonists of human CRF-binding protein/CRF-R2 receptor complex | activation, % at 13.2 µM | AID 588473 | 0.46% of 350,000 active | HEK293 CRF-R2/CRF-BP, calcium dye fluorescence (FLIPR); percent of saturating CRF peptide response;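 active = activation of at least 50%, plus an integration ratio under a set limit after plate pattern correction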
ANO1 activ – activators or potentiators of mouse TMEM16A chloride channel. B-score at 10 µM. AID 623877. Q8BHY3. HEK293 TMEM16A/YFP-H148Q/I152L, iodide quench fluorescence; stronger effect = lower value. 0.3% of 340,000 active;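 active = fluorescence-ratio B-score plate-corrected deviation score at least 3 library SD below zero, with starting fluorescence score within 5 deviations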;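 note: channel opened by trigger with iodide after compound preincubation; score built on the fluorescence ratio of max minus min over baseline; more negative score means more quench and so TMEM16A activation or potentiation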
NR3A LBD binder – modulators (binders) of human NR3A ligand-binding domain; 2.5% of 340,000 active; NR3A LBD differential scanning fluorimetry, Tm shift; 0% = protein alone, 100% = glycine-bound protein; Tm shift relative to glycine control, % at 25 µM;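 active = melting temperature shift of at least 10% of the positive control shift, at one fixed dose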
MPTP block – blocks calcium-induced mitochondrial swelling. isolated mouse mitochondria, Ca2+ swelling absorbance, 30 min. 1.4% of 360,000 active. inhibition, % at 10 µM;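 active = inhibition of 50% or more, scaled per plate between neutral and stimulator controls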
Each line names hits and unclear results; the compound was inactive in the other large screens. Only some compounds are listed: those with a hit (about 5.1% of all), similar ones and a draw of the others.

C/C(=N\OCc1nc2ccccc2c(=O)n1/N=C/c1cc(C)cc([N+](=O)[O-])c1O)c1ccccc1	none
O=C(CN1CCN(c2ccc(C(F)(F)F)cn2)CC1)Nc1ccc2c(c1)OCO2	none
C[C@@H]1CN([C@H](C)CO)C(=O)CCCn2cc(nn2)CO[C@H]1CN(C)C(=O)Nc1ccc(C(C)(C)C)cc1	none (no result: TMEM16A inh, CRFR2-BP antag, CRFR2-BP ag, ANO1 activ, NR3A LBD binder)
CC1Cn2c(nc3sc4c(c3c2=O)CC(C)(C)OC4)N1CCO (configuration not stated)	none
CN(C)S(=O)(=O)c1ccc(S(=O)(=O)Nc2ccc3c(c2)oc2ccccc23)cc1	NR3A LBD binder 22
Cc1ccc(C(=O)Nc2nc(=O)n(C(=O)C3CC3)s2)cc1	none
c1ccc(OCCOCCN2CCN(C(c3ccccc3)c3ccccc3)CC2)cc1	none
COc1ccc(-c2c[n+]3c4n2CCCCC4=C(c2ccccc2)C3)cc1	CRFR2-BP antag 52
COc1ccc(CCNC(=O)CN2C(=O)NC(Cc3c[nH]c4ccccc34)C2=O)cc1 (configuration not stated)	NR3A LBD binder 24.9
CCOCc1c(C(=O)NCc2ccccc2CN2CCCC2)oc2ccccc12	none (no result: TMEM16A inh)
O=C(/C=C/c1c[nH]c2ccccc12)c1ccccc1	NR3A LBD binder 24
CC(C)C[C@H](NC(=O)c1[nH]cnc1C(=O)Nc1ccc(CNC(=O)OC(C)(C)C)cc1)C(=O)OC(C)(C)C	none
O=C(NCc1ccco1)C1CC(c2ccccc2O)=NO1 (configuration not stated)	CRFR2-BP ag 77
COc1ccccc1NS(=O)(=O)c1cc(C(=O)N2CCN(C(=O)c3ccco3)CC2)ccc1F	none (no result: TMEM16A inh)
Cn1c(-c2ccccc2)c(/C=N/NC(=O)c2ccc(O)cc2)c2ccccc21	none
CC(C)OC(=O)c1ccccc1C(=O)c1ccc(N)c([N+](=O)[O-])c1	CRFR2-BP antag 56
COc1ccc(/C=C/C(=O)NC(=S)Nc2ccc(S(=O)(=O)Nc3cc(OC)ncn3)cc2)cc1	CRFR2-BP antag 57.6 (no result: TMEM16A inh)
CCN(Cc1ccccc1)C(=O)Cc1c[nH]c2ccccc12	none
COc1ccc(NC(=O)c2cccc(N3C(=O)C4C5C=CC(C6CC56)C4C3=O)c2)cc1 (configuration not stated)	NR3A LBD binder 23
CS(=O)(=O)c1ccc(C(=O)Nc2ccc(-c3nc4ccccc4[nH]3)cc2)cc1	NR3A LBD binder 32
O=C(Nc1ccc(-c2csc(Nc3ccccc3)n2)cc1)c1ccccc1	NR3A LBD binder 17.3
Cc1c(C(=O)Oc2cccc3ccccc23)cnn1-c1ccccc1	TMEM16A inh 100
CC(C)(C)OC(=O)N1CCC(C(=O)Nc2cccc(C(=O)NCCCCc3ccccc3)c2)CC1	none (no result: TMEM16A inh, ANO1 activ)
CCOC(=O)Cc1csc(NC(=O)CSc2nnc(-c3ccc(NS(=O)(=O)CC)cc3)o2)n1	none
Cc1c(C(=O)NCC2CCCO2)sc2nc(-c3ccc(F)cc3)cn12 (configuration not stated)	CRFR2-BP antag 56
NC(=O)c1ncc(C(F)(F)F)cc1Oc1cccc(C(F)(F)F)c1	NR3A LBD binder 11
S=C(NCc1ccccc1)N1CCN(C2CCCCC2)CC1	none
CCOC(=O)C1C(=O)C=C(/C=C/c2ccc(N(C)C)cc2)CC1c1ccccc1 (configuration not stated)	CRFR2-BP ag 292.1
CC(C)N(CCO)Cc1nc(C(c2ccccc2)c2ccccc2)no1	none
N#CCc1ccc(NC(=O)Nc2cccc3ccccc23)cc1	NR3A LBD binder 21.4
O=[N+]([O-])c1cccnc1N1CCC(c2cc(-c3cccc(C(F)(F)F)c3)n[nH]2)CC1	TMEM16A inh 100
S=C(NCCc1ccccc1)Nc1ccccc1Cl	none
Cc1ccc(/C=N/n2c(-c3ccc(Cl)cc3)n[nH]c2=S)s1	NR3A LBD binder 21
COc1ccc(CNC(=O)NCCc2c[nH]c3ccccc23)cc1	none
Cc1ccc2cccc(Oc3ncnc4scc(-c5ccccc5)c34)c2n1	CRFR2-BP antag 65.9
O=Cc1c[nH]c2ccc(C(=O)c3ccccc3)cc12	none
Cc1cnc(NC(=O)C2(C)CCN2C(=O)C(C)C)s1 (configuration not stated)	none (no result: TMEM16A inh, CRFR2-BP antag, CRFR2-BP ag, ANO1 activ, NR3A LBD binder)
CN(Cc1ccccc1)C(=O)c1cccc(NC(=O)Cc2ccc(NC(=O)C3CCN(C(=O)CCc4ccccc4)CC3)cc2)c1	NR3A LBD binder 17 (no result: TMEM16A inh, ANO1 activ)
O=c1[nH]c(C2CCCN(S(=O)(=O)c3ccccc3F)C2)nc2c1nnn2Cc1ccccc1Cl (configuration not stated)	none
O=c1[nH]c(SCc2n[nH]c(=S)n2-c2ccccc2)nc2sc3c(c12)CCC3	CRFR2-BP antag 93.1
O=C(N/N=C/c1ccc(OC(=O)c2ccccc2)c([N+](=O)[O-])c1)c1ccc(O)cc1	NR3A LBD binder 25.9
COc1ccc(C(=O)Oc2ccc(/C=N/NC(=O)c3ccccc3OC)cc2[N+](=O)[O-])cc1	none
Cn1nnc2cc(C(=O)Nc3ccc4ccccc4c3)ccc21	NR3A LBD binder 21
Cc1ccc(SCC(=O)Nc2ccc(C(=O)Nc3ccc(O)cc3)cc2)cc1	NR3A LBD binder 19
O=C(c1cccc(NS(=O)(=O)c2ccc(F)c(F)c2)c1)N1CCN(C(c2ccccc2)c2ccccc2)CC1	CRFR2-BP antag 62
O=c1[nH]ncn2cccc12	TMEM16A inh 100
O=C(Cn1nnc(-c2ccc(F)cc2)n1)NC(=O)NC1CCCCC1	none (no result: TMEM16A inh, ANO1 activ, NR3A LBD binder)
COc1ccc(N2CCN(CNC(=O)c3ccccc3)CC2)cc1	none
CCOc1cc(/C=N/NC(=O)c2nn(C)cc2Br)ccc1OCc1ccccc1	NR3A LBD binder 10.2
O=C(CSc1nc(-c2ccccc2)nc2c1Cc1ccccc1O2)Nc1ccc(C(=O)O)cc1	NR3A LBD binder 31.6 (no result: TMEM16A inh)
COc1ccc(/C=N/NC(=O)c2nnn(-c3nonc3N)c2C)cc1OC	none (no result: TMEM16A inh, ANO1 activ, NR3A LBD binder)
CCc1noc(C)c1C(=O)N1CCN(S(=O)(=O)c2c(C)cc(C)cc2C)CC1	none (no result: TMEM16A inh)
COc1cccc2c(SCC(=O)N/N=C/c3ccc(O)cc3O)cc(C)nc12	NR3A LBD binder 26 (no result: TMEM16A inh)
COc1cccc(C(=O)/C=C/Nc2ccc(S(=O)(=O)Nc3nc(C)cc(C)n3)cc2)c1	none
Cc1no[n+]([O-])c1COc1cccc(/C=C2\N=C(c3ccccc3)OC2=O)c1	none
COc1ccccc1-c1ccc(SCc2ccc([N+](=O)[O-])cc2)nn1	none
CCc1ccc2oc(C(=O)NCCc3ccc(S(N)(=O)=O)cc3)cc(=O)c2c1	NR3A LBD binder 15
COc1cc(/C=N/Nc2nc(C)nc3c2cnn3-c2ccccc2)ccc1O	NR3A LBD binder 13 (no result: TMEM16A inh)
CC(=O)NCCCOc1ccc([N+](=O)[O-])cc1Cl	NR3A LBD binder 10.3
